Some compounds were tested as several samples or in several runs, with calls that do not always agree. Activity calls are given as the source filed them. The calls were made as follows: active = hit-call score of the fitted dose curve at least 0.9, where 1 is the maximum; inactive = score below 0.9.

By AC50 is commonly meant the midpoint of the concentration-response curve, whichever way the signal moves.

Read-out in one assay: Tissue plasminogen activator (tPA), PLAT (gene 5327)
Description: BSK_BE3C_tPA: BioMAP Diversity Plus: BE3C Assay for Tissue plasminogen activator (tPA) Biomarker Activity (AID 2283041).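 As to outcome: tPA level quantified by ELISA one day after compound addition.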 The settings on record: primary human bronchial epithelial cells; actives raise or lower the signal. In short, it runs like this: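 Gain- or loss-of-signal in tPA, measured by ELISA, derived by bidirectional fitting against DMSO. Cells: human primary bronchial epithelial; read at 24 h after chemical dosing.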
As for `COC(=O)c1ccccc1O`, the outcome was inactive.

`COCCOCCOCCOC`: the outcome was inactive.

Consider `O=c1[nH]c2ccc(S(=O)CCN3CCC(Cc4ccc(F)cc4)CC3)cc2o1` (configuration not stated), for which the outcome was inactive.

For the compound `O=C(O)CC(O)C(=O)O` (configuration not stated), the outcome was inactive.

For the compound `CC(C)CC(C)(O)C#CC(C)(O)CC(C)C` (configuration not stated), the outcome was inactive.

On to `CC/C(=C\C(=N/O)C(N)=O)C(C)[N+](=O)[O-]` (configuration not stated), for which the outcome was inactive.

With `COCCOc1cc2cc(C(=O)NC3CCN(C(C)C)CC3)n(CC(=O)Nc3ccc(Cl)cn3)c2cn1`, the result was inactive.

Consider `COC(=O)CC(=O)OC`, for which the outcome was inactive.

For the compound `C1N2CN3CN1CN(C2)C3`, the outcome was inactive.

`CNCc1ccc(NC(=O)c2c[nH]c3c2C(=O)CCC3)cc1`: the outcome was inactive.

For the compound `CC(=O)OC[C@H]1O[C@@](COC(C)=O)(O[C@H]2O[C@H](COC(C)=O)[C@@H](OC(C)=O)[C@H](OC(C)=O)[C@H]2OC(C)=O)[C@@H](OC(C)=O)[C@@H]1OC(C)=O`, the result was inactive.

As for `O=C(O)c1cc(N=Nc2ccc(S(=O)(=O)Nc3ccccn3)cc2)ccc1O`, the outcome was inactive.

As to `CCCCCCCCO`, the result was inactive.

For `CN(C)c1ccc(Cc2ccc(N(C)C)cc2)cc1`, the result was inactive.

Turning to `C[C@](N)(Cc1ccc(O)c(O)c1)C(=O)O`, the outcome was inactive.

Regarding `CCOCCOCCOCCO`, the result was inactive.

With `CC[C@H]1CC[C@H](NCc2cc3c(cc2OC)[C@H]2C[C@H]2C(=O)N3C)[C@H](c2ccccc2)N1`, the outcome was inactive.

For the compound `Nc1ccc(Nc2ccccc2)cc1`, the result was inactive.

`On1ccccc1=S`: the AC50 is 3.55 µM (active).

Consider `CCOC(=O)CC(CC(=O)OCC)(OC(C)=O)C(=O)OCC`, for which the outcome was inactive.

For `O=C(O)c1cccc(Oc2ccccc2)c1`, the result was inactive.

`Cn1cnc([N+](=O)[O-])c1Sc1ncnc2nc[nH]c12`: the AC50 was 6.7 µM (active) and the result was inactive.

Read-out in the next assay: Interleukin-8 (IL8), CXCL8 (gene 3576)
Description: BSK_CASM3C_IL8: BioMAP Diversity Plus: CASM3C Assay for Interleukin-8 (IL8) Biomarker Activity (AID 2283042).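 Also: IL-8 protein level quantified by ELISA.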 To be noted: primary human coronary artery smooth muscle cells; actives raise or lower the signal.
In the case of `Clc1nc(Cl)c(Cl)c(Cl)c1Cl`, the result was inactive.

Regarding `CC[C@H]1OC(=O)[C@H](C)[C@@H](O[C@H]2C[C@@](C)(OC)[C@@H](O)[C@H](C)O2)[C@H](C)[C@@H](O[C@@H]2O[C@H](C)C[C@H](N(C)C)[C@H]2O)[C@](C)(O)C[C@@H](C)C(=O)[C@H](C)[C@@H](O)[C@]1(C)O`, the result was inactive.

With `CCOc1cccc(-n2cc(C(=O)N3CCN(c4cc(C(=O)O)c5ccccc5c4)CC3)nc2-c2ccc(C)cc2)c1`, the outcome was inactive.

Regarding `CC(C)CCCCCCOC(=O)c1ccc(C(=O)OCCCCCCC(C)C)c(C(=O)OCCCCCCC(C)C)c1`, the result was inactive.

On to `Cc1[nH]cnc1C[C@H]1CCc2c(C)c3ccccc3n2C1=O`, for which the outcome was inactive.

As to `Oc1ccc2c(c1)-c1ccccc1C2`, the outcome was inactive.

Regarding `CCCN(C1CCN(C(=O)C2CCNCC2)CC1)[C@@H]1CCc2ccc(OC)cc2C1`, the result was inactive.

Consider `COC(=O)c1ccccc1O`, for which the result was inactive.

With `COCCOCCOCCOC`, the outcome was inactive.

For `O=c1[nH]c2ccc(S(=O)CCN3CCC(Cc4ccc(F)cc4)CC3)cc2o1` (configuration not stated), the result was inactive.

On to `O=C(O)CC(O)C(=O)O` (configuration not stated), for which the result was inactive.

With `CC(C)CC(C)(O)C#CC(C)(O)CC(C)C` (configuration not stated), the outcome was inactive.

Regarding `CC/C(=C\C(=N/O)C(N)=O)C(C)[N+](=O)[O-]` (configuration not stated), the result was inactive.

Regarding `COCCOc1cc2cc(C(=O)NC3CCN(C(C)C)CC3)n(CC(=O)Nc3ccc(Cl)cn3)c2cn1`, the result was inactive.

Take `COC(=O)CC(=O)OC`: the result was inactive.

For `C1N2CN3CN1CN(C2)C3`, the outcome was inactive.

As to `CNCc1ccc(NC(=O)c2c[nH]c3c2C(=O)CCC3)cc1`, the outcome was inactive.

`CC(=O)OC[C@H]1O[C@@](COC(C)=O)(O[C@H]2O[C@H](COC(C)=O)[C@@H](OC(C)=O)[C@H](OC(C)=O)[C@H]2OC(C)=O)[C@@H](OC(C)=O)[C@@H]1OC(C)=O`: the result was inactive.

As for `O=C(O)c1cc(N=Nc2ccc(S(=O)(=O)Nc3ccccn3)cc2)ccc1O`, the result was inactive.

For the compound `CCCCCCCCO`, the outcome was inactive.

For the compound `CN(C)c1ccc(Cc2ccc(N(C)C)cc2)cc1`, the outcome was inactive.

Regarding `C[C@](N)(Cc1ccc(O)c(O)c1)C(=O)O`, the outcome was inactive.

As to `CCOCCOCCOCCO`, the outcome was inactive.

For `CC[C@H]1CC[C@H](NCc2cc3c(cc2OC)[C@H]2C[C@H]2C(=O)N3C)[C@H](c2ccccc2)N1`, the outcome was inactive.

On to `Nc1ccc(Nc2ccccc2)cc1`, for which the result was inactive.

For the compound `On1ccccc1=S`, the outcome was inactive.

Take `CCOC(=O)CC(CC(=O)OCC)(OC(C)=O)C(=O)OCC`: the outcome was inactive.

Regarding `O=C(O)c1cccc(Oc2ccccc2)c1`, the result was inactive.

As to `Cn1cnc([N+](=O)[O-])c1Sc1ncnc2nc[nH]c12`, the outcome was inactive.

Read-out in the next assay: Human Leukocyte Antigen - DR isotype (HLADR), HLA-DRA (gene 3122)
Put plainly: BSK_CASM3C_HLADR: BioMAP Diversity Plus: CASM3C Assay for Human Leukocyte Antigen - DR isotype (HLADR) Biomarker Activity (AID 2283043).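 Also: cell-surface HLA-DR protein level quantified by ELISA.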 The settings on record: primary human coronary artery smooth muscle cells; actives raise or lower the signal.
As for `Clc1nc(Cl)c(Cl)c(Cl)c1Cl`, the result was inactive.

Consider `CC[C@H]1OC(=O)[C@H](C)[C@@H](O[C@H]2C[C@@](C)(OC)[C@@H](O)[C@H](C)O2)[C@H](C)[C@@H](O[C@@H]2O[C@H](C)C[C@H](N(C)C)[C@H]2O)[C@](C)(O)C[C@@H](C)C(=O)[C@H](C)[C@@H](O)[C@]1(C)O`, for which the outcome was inactive.

In the case of `CCOc1cccc(-n2cc(C(=O)N3CCN(c4cc(C(=O)O)c5ccccc5c4)CC3)nc2-c2ccc(C)cc2)c1`, the AC50 was 27 µM (active).

For `CC(C)CCCCCCOC(=O)c1ccc(C(=O)OCCCCCCC(C)C)c(C(=O)OCCCCCCC(C)C)c1`, the outcome was inactive.

Consider `Cc1[nH]cnc1C[C@H]1CCc2c(C)c3ccccc3n2C1=O`, for which the outcome was inactive.

For the compound `Oc1ccc2c(c1)-c1ccccc1C2`, the result was inactive.

On to `CCCN(C1CCN(C(=O)C2CCNCC2)CC1)[C@@H]1CCc2ccc(OC)cc2C1`, for which the result was inactive.

Regarding `COC(=O)c1ccccc1O`, the result was inactive.

Consider `COCCOCCOCCOC`, for which the outcome was inactive.

For the compound `O=c1[nH]c2ccc(S(=O)CCN3CCC(Cc4ccc(F)cc4)CC3)cc2o1` (configuration not stated), the result was inactive.

Turning to `O=C(O)CC(O)C(=O)O` (configuration not stated), the result was inactive.

Consider `CC(C)CC(C)(O)C#CC(C)(O)CC(C)C` (configuration not stated), for which the result was inactive.

As to `CC/C(=C\C(=N/O)C(N)=O)C(C)[N+](=O)[O-]` (configuration not stated), the AC50 is 22.3 µM (active).

With `COCCOc1cc2cc(C(=O)NC3CCN(C(C)C)CC3)n(CC(=O)Nc3ccc(Cl)cn3)c2cn1`, the result was inactive.

In the case of `COC(=O)CC(=O)OC`, the outcome was inactive.

On to `C1N2CN3CN1CN(C2)C3`, for which the outcome was inactive.

Take `CNCc1ccc(NC(=O)c2c[nH]c3c2C(=O)CCC3)cc1`: the outcome was inactive.

`CC(=O)OC[C@H]1O[C@@](COC(C)=O)(O[C@H]2O[C@H](COC(C)=O)[C@@H](OC(C)=O)[C@H](OC(C)=O)[C@H]2OC(C)=O)[C@@H](OC(C)=O)[C@@H]1OC(C)=O`: the result was inactive.

On to `O=C(O)c1cc(N=Nc2ccc(S(=O)(=O)Nc3ccccn3)cc2)ccc1O`, for which the outcome was inactive.

Take `CCCCCCCCO`: the result was inactive.

As to `CN(C)c1ccc(Cc2ccc(N(C)C)cc2)cc1`, the outcome was inactive.

Regarding `C[C@](N)(Cc1ccc(O)c(O)c1)C(=O)O`, the outcome was inactive.

`CCOCCOCCOCCO`: the result was inactive.

Turning to `CC[C@H]1CC[C@H](NCc2cc3c(cc2OC)[C@H]2C[C@H]2C(=O)N3C)[C@H](c2ccccc2)N1`, the outcome was inactive.

`Nc1ccc(Nc2ccccc2)cc1`: the outcome was inactive.

As to `On1ccccc1=S`, the AC50 is 27.7 µM (active).

With `CCOC(=O)CC(CC(=O)OCC)(OC(C)=O)C(=O)OCC`, the outcome was inactive.

With `O=C(O)c1cccc(Oc2ccccc2)c1`, the outcome was inactive.

Regarding `Cn1cnc([N+](=O)[O-])c1Sc1ncnc2nc[nH]c12`, the AC50 is 11.3 µM (active) and the result was inactive.

Values taken from PubChem BioAssay (EPA / NIEHS).
